Measurements published in paper PMC13494018.
A number with no mark means an inactive call. How the calls were made is not given here.

Target: CD276, Q5ZPR3
Sequence (Q5ZPR3 whole entry): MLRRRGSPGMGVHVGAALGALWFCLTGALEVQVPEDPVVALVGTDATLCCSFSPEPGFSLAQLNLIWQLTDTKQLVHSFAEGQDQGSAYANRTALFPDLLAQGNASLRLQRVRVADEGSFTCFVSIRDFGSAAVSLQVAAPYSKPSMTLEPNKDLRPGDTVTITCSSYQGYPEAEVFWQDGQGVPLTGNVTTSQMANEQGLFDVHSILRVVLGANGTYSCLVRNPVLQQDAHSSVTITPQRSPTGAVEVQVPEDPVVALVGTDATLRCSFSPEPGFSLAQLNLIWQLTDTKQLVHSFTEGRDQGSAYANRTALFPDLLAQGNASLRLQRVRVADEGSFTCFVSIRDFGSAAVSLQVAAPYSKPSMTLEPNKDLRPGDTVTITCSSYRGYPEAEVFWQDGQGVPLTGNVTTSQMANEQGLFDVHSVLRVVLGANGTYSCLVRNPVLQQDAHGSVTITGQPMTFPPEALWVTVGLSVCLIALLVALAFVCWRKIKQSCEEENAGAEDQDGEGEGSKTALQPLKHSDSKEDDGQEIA

Binder | binding in a display sort
design_614_ef6b398b-10cb-4a07-8087-96dafb4f9c83_1693_dldesign_0_cycle1_af2pred (protein) AEELREEAERLREESRRLREEGIKGNAEEARKALLEINRNAGRLARLAVEASQLDPEVAAVANEALAEALENARALDETRRKLAA | not found
design_614_ef6b398b-10cb-4a07-8087-96dafb4f9c83_806_dldesign_0_cycle1_af2pred (protein) AAAQLAAENIALAKAIFEEVRKEALKAIEALKKAKEAASDPELAAKYLEKAKEALKKAEELAAKGSEGIALLARNYVRSLLASTA | not found
design_615_ab801fab-270b-4f6a-b2b5-83c165df418c_137_dldesign_0_cycle1_af2pred (protein) MEKEKELLKKAKELYEAAKTMAEVAKNAVALGHRSGALAAIKGIEQAAKAIEELAKEAKDEEVKKKIKELAKEAKKLAEEMKKLAEKA | not found
design_615_ab801fab-270b-4f6a-b2b5-83c165df418c_121_dldesign_0_cycle1_af2pred (protein) GKDEELAKEAKKIAEAAEGVAASALALAAQPGLLAAAAAFARKAAEELERLGKENSKELEKVAKKEAKRAKEAAERVEAALKAATA | not found
design_615_ab801fab-270b-4f6a-b2b5-83c165df418c_110_dldesign_0_cycle1_af2pred (protein) SAELAKLNGEALELAKLGAEEGAEYAEKAMELVIEAARLAGDEEGAKYAEEMREEALKAAKESPKEAAQIVMTALSRVFSRIAA | not found
design_615_ab801fab-270b-4f6a-b2b5-83c165df418c_209_dldesign_0_cycle1_af2pred (protein) SAQAQEAATRAAEALARHLARQVAEHGVSDADFEGNVDILVALGRQSAAAGEAAAAVLEEAKAADPERFGAAAERLKAAAAEAK | not found
design_614_ef6b398b-10cb-4a07-8087-96dafb4f9c83_1662_dldesign_0_cycle1_af2pred (protein) SEEAQKKLEEAKRLLELAKEKLATDPQQGLVYALEAQELAAEALKDPEFAEEAQEILEEASRVASQAAARAIAQAQA | not found
design_614_ef6b398b-10cb-4a07-8087-96dafb4f9c83_950_dldesign_0_cycle1_af2pred (protein) AAAAAERTLAGIETLLEILRAAAADPRVTPAQLRAVINAARTAVEELERLDPELGREARERVEAAAREAEAAV | not found
design_615_ab801fab-270b-4f6a-b2b5-83c165df418c_67_dldesign_0_cycle1_af2pred (protein) AVKEEAQKVLAESLEYMEKYKDDKEVVAEFNKAANYASKAITGPEETGKEYLAKAKEYLEKGKALAKEKEA | not found
design_615_ab801fab-270b-4f6a-b2b5-83c165df418c_149_dldesign_0_cycle1_af2pred (protein) AAAALEAIRDEGAATLTALAGPQLGALFRVAVQAAISGKLELAEQLLDAVVAEAAAINPAAAEKAKELKALALAIARA | not found
design_614_ef6b398b-10cb-4a07-8087-96dafb4f9c83_1868_dldesign_0_cycle1_af2pred (protein) TAAIATATIVALTKTASRSSVEDAKKLVEVAVGIAASLSAADAKAAIDAGLKVAKELAEEKNTETASVVAKELEKGGAKVAAEKA | not found
design_614_ef6b398b-10cb-4a07-8087-96dafb4f9c83_884_dldesign_0_cycle1_af2pred (protein) MAVSDTLATNLATAERLLQRGIELAKTDPQAGIAQLRAAEILAQGTAAAAAAAGDTATAARAQAVAERARQAIEEV | binds (active)
design_614_ef6b398b-10cb-4a07-8087-96dafb4f9c83_1173_dldesign_0_cycle1_af2pred (protein) LLEEALALGAEAIAEGQEAIALAVALGPEFQPFALELSRLMARIAAAQIQLVRDPEAGAAALREEIEELRRAIQELLDSL | not found
design_614_ef6b398b-10cb-4a07-8087-96dafb4f9c83_1557_dldesign_0_cycle1_af2pred (protein) SAAAAALAAANAEIDAHAARAVELAAGLPHAEEVRALITAGAAAAKSGTQLAEAFRLFSEAARLSNEATRAELRKAIAAANKAALA | not found
design_614_ef6b398b-10cb-4a07-8087-96dafb4f9c83_2028_dldesign_0_cycle1_af2pred (protein) NAAAAEMAAAAAAFAATAAAAVTLSPEAGRKAVSAAFTAALTAISALGATASDEQTVAAMNTVWSTYIAATTALQAKAA | not found
design_614_ef6b398b-10cb-4a07-8087-96dafb4f9c83_1110_dldesign_0_cycle1_af2pred (protein) GEELAESAKKLMEVLKDVAKDAAARDPANAAKYLADAKKAEEEAKKALEESPEKGMQAAQDALAKFQKAAIAAAKA | not found
design_614_ef6b398b-10cb-4a07-8087-96dafb4f9c83_1043_dldesign_0_cycle1_af2pred (protein) AAAEAAAVSKKAAELAKKALEKAKRMSPEEAINLAFQVATQAIRLGADAEAAINAIKIASEKGPEAGLKYLAEALEK | not found
design_615_ab801fab-270b-4f6a-b2b5-83c165df418c_622_dldesign_0_cycle1_af2pred (protein) VTPEEAHQALASTVMRLAQQLGLSGGAISTGLRLASEAARAFAEDPEKMRKVVEEGAKKIEALEGEKGKVVGEELRRKAEEIVA | not found
design_615_ab801fab-270b-4f6a-b2b5-83c165df418c_234_dldesign_0_cycle1_af2pred (protein) LEESARKAAELALDLAKYAAANPATAPQALASIAGLARNAIEAGAEAAKLMAEALKKGAEYVAKNGTAAQAEQVKAIRERAERGAREA | not found
